This note sets out measurements from PubChem BioAssay (NCI).

Compounds without any hit were thinned out: in the full panel of roughly 83,000, 20% have a hit.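 Step 1: grow cells in 96-well plates. Step 2: add test compound at a single concentration. Step 3: incubate 48 h. Step 4: record percent growth.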 A number with no mark means an inactive call. The source made the active and inactive calls. How the source made its calls: active means growth percent below 10; inactive means the rest.

Common to all, as to assay: NCI-60 one-dose screen, 48 h (100 = growth as untreated, 0 = no growth, -100 = all killed)
Common to all, as to details: 10 µM unless noted

The test system of test [1] is HCT-15 colon.
Test [2] deals with HT29 colon.
In test [3] the test system is SNB-19 CNS.
In test [4] the test system is U251 CNS.
In test [5] the test system is PC-3 prostate.
In test [6] the test system is SK-MEL-5 melanoma.
Test [7] relates to UACC-62 melanoma.
Test [8] deals with LOX IMVI melanoma.
Test [9] relates to SK-MEL-28 melanoma.
For test [10], the system named is SK-MEL-2 melanoma.
Test [11] deals with EKVX NSCLC.
Test [12] has as its system SN12C renal.
Test [13] relates to UO-31 renal.
For test [14], the system named is TK-10 renal.
Test [15] has as its system ACHN renal.
The subject of test [16] is CAKI-1 renal.
The test system of test [17] is A498 renal.
Test [18] has as its system CCRF-CEM leukemia.
The subject of test [19] is MOLT-4 leukemia.

As to `O=c1ccn(-c2ncnc3nc[nH]c23)cc1`, the growth was 102% in test [1]; 109% in test [2]; 98.4% in test [3]; 95.5% in [4]; 96.6% in test [5]; 114% in test [6]. The growth in test [7] is 92.8%; in [8], 96.3%; in test [9], 94.6%; in test [10], 90.9%; in [11], 91.4%; in test [12], 90.3%. Further, the growth in test [13] is 67%; in test [14], 86.4%; in [15], 99.3%; in [16], 74.6%; in [17], 87.6%; in [18], 89.7%. In test [19], the growth is 96%.

With `CCO/C=N/C1=C(C#N)C(c2ccc(Cl)cc2)c2c(c3ccccc3n(C)c2=O)O1` (configuration not stated), the growth in test [1] is 41.1%; in test [2], 35%; in test [3] it was 72.9%; in test [4], 79.3%; in test [5] it was 63%; in test [6], 74.2%. Besides, the growth is 46.5% in test [7]; 64.7% in test [8]; 83.9% in test [9]; 85.4% in [10]; 74% in test [11]; 74.6% in test [12]. The growth in test [13] was 56.2%; in test [14], 115%; in [15], 75.7%; in test [16] it was -0.281% (active); in test [17], 47.9%; in test [18] it was 66.9%. For the same compound, the growth in test [19] is 75.2%.

Take `O=c1ccn(C2CC(O)C(O)C(CO)O2)c(=O)[nH]1` (configuration not stated): the growth in test [1] is 117%; in [2], 113%; in test [3] it was 110%; in [4] it was 125%; in test [5], 89.5%; in test [6], 137%. Also, the growth was 105% in test [7]; 109% in [8]; 109% in test [9]; 145% in [10]; 110% in test [11]; 92.5% in [12]. The growth in test [13] was 85%; in test [14], 121%; in [15] it was 116%; in test [16], 97%; in test [17] it was 118%; in test [18] it was 7.45% (active). For the same compound, the growth in test [19] was 102%.

As for `Cc1ccc(S(=O)(=O)NCCCNc2cc(-c3cn(C(C)(C)C)nc3-c3cccc(O)c3)ccn2)cc1`, the growth in test [1] is 16.5%; in test [2], 12.8%; in test [3], 80%; in [4], 58.1%; in test [5], 39.6%; in test [6], 42.8%. For the same compound, the growth is 66.8% in [7]; 13.5% in [8]; 60.6% in test [9]; 70.4% in test [10]; 61% in test [11]; 64.6% in test [12]. Moreover, the growth is 73.2% in test [13]; 107% in [14]; 62.4% in test [15]; 59.7% in [16]; 85.1% in test [17]; 52.4% in test [18]. Also, in test [19], the growth was 49.1%.

Consider `CCOC(=O)c1cn2c3c(cc(C)cc3c1=O)C(=O)/C(=C/c1ccccc1)C2`, for which the growth in test [1] is 109%; in test [2] it was 105%; in test [3], 84.4%; in test [4], 83.3%; in test [5], 99%; in test [6], 91.3%. For the same compound, the growth is 68.1% in test [7]; 94.5% in [8]; 93.8% in [9]; 95.5% in [10]; 101% in test [11]; 94.2% in test [12]. For the same compound, the growth in test [13] was 57.6%; in [14], 75%; in test [15], 91.3%; in test [16], 73.3%; in [17] it was 86.9%; in test [18], 93.5%. For the same compound, the growth in test [19] is 86.9%.

As to `COc1cc(NC(=O)SC2=NCCS2)cc(OC)c1`, the growth in [1] was 105%; in test [2] it was 103%; in test [3] it was 90.5%; in test [4], 97.7%; in test [5], 93.6%; in test [6], 98.1%. Besides, the growth in test [7] was 88.9%; in test [8], 98.3%; in test [9], 98.5%; in [10] it was 106%; in test [11], 113%; in test [12], 91.8%. In addition, the growth was 93.6% in test [13]; 126% in test [14]; 102% in test [15]; 108% in test [16]; 90.3% in test [17]; 99.5% in test [18]. The growth in [19] is 110%.

Consider `COc1ccc(-n2c(=O)sc3c(Cl)nc(C)nc32)c(OC)c1`, for which the growth was 61.3% in [1]; 74.1% in test [2]; 49.6% in test [3]; 51.6% in test [4]; 85.2% in test [5]; 98.1% in [6]. For the same compound, the growth in test [7] was 78.4%; in [8], 29.1%; in test [9], 83.3%; in test [10], 99.4%; in [11], 75.9%; in [12], 81%. In addition, the growth in [13] is -23.2% (active); in [14] it was 115%; in test [15] it was 95.6%; in [16], -58.1% (active); in test [17], 91.1%; in test [18], 55.9%. Also, the growth in [19] is 78.2%.

In the case of `Cc1cc(N/N=C/c2nc(-c3ccc(Br)cc3)oc2C)c2cc(Br)ccc2n1`, the growth in [1] was 6.22% (active); in test [2] it was -16.1% (active); in test [3], 41.7%; in test [4], -9.51% (active); in test [5] it was 77.2%; in test [6] it was 92.9%. The growth in test [7] was 73.9%; in test [8], -37.6% (active); in test [9], 24.7%; in test [10], 99%; in test [11], 90.9%; in test [12] it was 26.8%. Moreover, the growth is 58.7% in test [13]; 82% in test [14]; 64.9% in test [15]; 88.3% in [16]; 85.7% in [17]; -4.62% (active) in test [18]. In addition, in test [19], the growth was 7.29% (active).
